# Laboratory results published in paper PMC4601081.
# Legend:
# Test in all cases: cross-link between two proteins; cross-linking mass spectrometry
# [1] = molecular target: 26S proteasome regulatory subunit RPN3 (UniProt P40016)
# [2] = molecular target: 26S proteasome regulatory subunit RPN8 (UniProt Q08723)
# [3] = molecular target: Ubiquitin C-terminal hydrolase RPN11 (UniProt P43588)
# [4] = molecular target: 26S proteasome regulatory subunit RPN5 (UniProt Q12250)
# [5] = molecular target: 26S proteasome regulatory subunit RPN6 (UniProt Q12377)
# Chain of 26S proteasome regulatory subunit RPN6 (Q12377 whole entry): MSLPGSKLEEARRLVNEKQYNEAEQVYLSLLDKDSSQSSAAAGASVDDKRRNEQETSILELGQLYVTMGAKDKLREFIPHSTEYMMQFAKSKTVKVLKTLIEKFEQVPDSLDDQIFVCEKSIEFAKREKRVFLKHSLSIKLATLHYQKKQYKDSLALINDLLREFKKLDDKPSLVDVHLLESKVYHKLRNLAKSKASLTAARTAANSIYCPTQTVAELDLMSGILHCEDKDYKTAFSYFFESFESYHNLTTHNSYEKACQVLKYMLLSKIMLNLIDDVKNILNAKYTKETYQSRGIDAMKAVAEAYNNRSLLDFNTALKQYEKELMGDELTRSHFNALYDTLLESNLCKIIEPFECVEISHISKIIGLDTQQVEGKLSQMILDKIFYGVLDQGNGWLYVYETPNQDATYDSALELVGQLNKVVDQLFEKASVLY
# [6] = molecular target: 26S proteasome regulatory subunit RPN7 (UniProt Q06103)
# Chain of 26S proteasome regulatory subunit RPN7 (Q06103 whole entry): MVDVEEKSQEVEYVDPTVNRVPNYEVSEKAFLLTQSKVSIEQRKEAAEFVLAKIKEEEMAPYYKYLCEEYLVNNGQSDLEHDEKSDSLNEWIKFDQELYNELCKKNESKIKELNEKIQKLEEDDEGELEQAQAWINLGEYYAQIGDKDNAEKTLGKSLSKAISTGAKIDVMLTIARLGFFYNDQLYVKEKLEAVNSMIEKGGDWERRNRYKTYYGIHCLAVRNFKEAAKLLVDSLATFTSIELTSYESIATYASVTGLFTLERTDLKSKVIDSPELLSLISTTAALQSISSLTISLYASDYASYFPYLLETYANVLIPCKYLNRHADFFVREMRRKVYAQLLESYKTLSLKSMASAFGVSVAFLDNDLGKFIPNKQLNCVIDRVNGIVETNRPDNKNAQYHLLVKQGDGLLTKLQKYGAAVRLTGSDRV
# Chain of 26S proteasome regulatory subunit RPN8 (Q08723 whole entry): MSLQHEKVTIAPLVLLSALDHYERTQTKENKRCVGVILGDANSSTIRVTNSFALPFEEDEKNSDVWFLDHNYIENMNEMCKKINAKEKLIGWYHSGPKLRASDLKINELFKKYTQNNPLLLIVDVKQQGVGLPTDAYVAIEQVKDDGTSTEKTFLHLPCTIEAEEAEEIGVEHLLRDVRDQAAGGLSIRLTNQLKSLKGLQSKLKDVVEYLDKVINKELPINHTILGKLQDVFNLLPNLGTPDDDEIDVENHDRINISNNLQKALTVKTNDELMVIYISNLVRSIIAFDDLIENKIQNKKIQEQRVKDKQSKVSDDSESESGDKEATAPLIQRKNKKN
# Chain of 26S proteasome regulatory subunit RPN5 (Q12250 whole entry): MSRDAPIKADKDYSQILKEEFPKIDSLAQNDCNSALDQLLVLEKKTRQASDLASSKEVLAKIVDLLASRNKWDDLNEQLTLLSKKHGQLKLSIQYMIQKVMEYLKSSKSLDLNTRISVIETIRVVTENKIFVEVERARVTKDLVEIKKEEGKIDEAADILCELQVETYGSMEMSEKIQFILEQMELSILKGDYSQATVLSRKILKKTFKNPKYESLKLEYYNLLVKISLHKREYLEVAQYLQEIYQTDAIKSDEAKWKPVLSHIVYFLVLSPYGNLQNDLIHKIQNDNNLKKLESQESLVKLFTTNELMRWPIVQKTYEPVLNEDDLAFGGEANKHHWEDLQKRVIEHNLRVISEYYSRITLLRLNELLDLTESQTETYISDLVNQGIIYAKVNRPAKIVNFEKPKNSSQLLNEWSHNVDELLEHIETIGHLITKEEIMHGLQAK
# Chain of Ubiquitin C-terminal hydrolase RPN11 (P43588 whole entry): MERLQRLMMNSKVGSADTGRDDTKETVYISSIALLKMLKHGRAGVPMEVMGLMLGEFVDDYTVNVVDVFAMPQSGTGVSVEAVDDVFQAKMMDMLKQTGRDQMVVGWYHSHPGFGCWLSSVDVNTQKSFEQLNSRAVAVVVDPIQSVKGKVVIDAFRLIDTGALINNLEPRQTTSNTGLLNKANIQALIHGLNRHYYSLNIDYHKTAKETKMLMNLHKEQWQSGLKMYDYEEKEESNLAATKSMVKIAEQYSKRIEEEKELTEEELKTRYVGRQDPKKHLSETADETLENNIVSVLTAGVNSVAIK
# Chain of 26S proteasome regulatory subunit RPN3 (P40016 whole entry): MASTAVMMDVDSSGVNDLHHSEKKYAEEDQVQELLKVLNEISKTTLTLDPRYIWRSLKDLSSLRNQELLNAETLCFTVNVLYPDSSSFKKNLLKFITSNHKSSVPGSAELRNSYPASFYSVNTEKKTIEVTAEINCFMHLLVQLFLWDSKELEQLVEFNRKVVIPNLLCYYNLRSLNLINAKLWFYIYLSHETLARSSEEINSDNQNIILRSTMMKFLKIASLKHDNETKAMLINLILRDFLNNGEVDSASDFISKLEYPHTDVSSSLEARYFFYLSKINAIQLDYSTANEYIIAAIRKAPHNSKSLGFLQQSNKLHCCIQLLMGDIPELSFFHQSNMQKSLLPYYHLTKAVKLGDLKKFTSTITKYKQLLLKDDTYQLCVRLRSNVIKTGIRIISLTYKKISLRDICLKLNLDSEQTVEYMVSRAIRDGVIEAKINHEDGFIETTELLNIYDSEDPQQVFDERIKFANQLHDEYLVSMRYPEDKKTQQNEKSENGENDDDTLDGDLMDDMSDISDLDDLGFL
substance,measurement,setting,value
"26S proteasome complex subunit SEM1, O94742",listed as a hit,[1],yes
same,listed as a hit,[2],yes
same,listed as a hit,[3],yes
"Ubiquitin C-terminal hydrolase RPN11, P43588",listed as a hit,[4],yes
same,listed as a hit,[5],yes
same,listed as a hit,[6],yes
"26S proteasome regulatory subunit RPN7, Q06103",listed as a hit,[4],yes
same,listed as a hit,[5],yes
same,listed as a hit,[2],yes
"26S proteasome regulatory subunit RPN9, Q04062",listed as a hit,[4],yes
same,listed as a hit,[2],yes
"26S proteasome regulatory subunit RPN5, Q12250",listed as a hit,[5],yes
"26S proteasome regulatory subunit RPN3, P40016",listed as a hit,[6],yes
same,listed as a hit,[2],yes
same,listed as a hit,[3],yes
"26S proteasome regulatory subunit RPN8, Q08723",listed as a hit,[4],yes
same,listed as a hit,[5],yes
